{"source": "PubChem BioAssay (Tox21)", "note": "Results filed as inconclusive are left out. Where a call stands in place of a potency, no number is given. Active and inactive are the calls of the source. The call rests on the fitted dose curve; in most records, active means well fitted inhibition curve with a large enough effect in the repeat runs; inconclusive means weak or mixed curves, or effect the other way; inactive means no such curve, though single readings can be large or run the other way."}
{"target": "Nuclear receptor ROR-gamma (Homo sapiens) (UniProt P51449)", "assay": "qHTS assay to identify small molecule antagonists of the retinoid-related orphan receptor gamma (ROR-gamma) signaling pathway (AID 1159521; further: top concentration of the series differs between compounds; nearly all actives have a fitted effect of over 50% in size)", "conditions": "Tet-on RORgamma CHO cells, RORE-luciferase, 16 h; series mostly up to 92.4 µM", "method_in_brief": "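Luminescence readout (ONE-Glo, 30 min RT) after 16 h doxycycline induction; loss of signal scored as antagonism. CHO cells with TET-inducible RORγ and RORE-LUC reporter; compounds added 2 h before 1 uM final doxycycline.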"}
{"smiles": "c1ccc2c(c1)CCCC2", "Potency": "inactive"}
{"smiles": "CNc1cnn(-c2cccc(C(F)(F)F)c2)c(=O)c1Cl", "Potency": "inactive"}
{"smiles": "CNC(=O)O/N=C/C(C)(C)S(C)(=O)=O", "Potency": "inactive"}
{"smiles": "Nc1cccc(Cl)c1", "Potency": "inactive"}
{"smiles": "CNC(=O)O/N=C(\\SC)C(=O)N(C)C", "Potency": "inactive"}
{"smiles": "COC(C)(C)CCCC(C)C/C=C/C(C)=C/C(=O)OC(C)C", "note": "(configuration not stated)", "Potency": "inactive"}
{"smiles": "CN(C)C(=O)Nc1cccc(C(F)(F)F)c1", "Potency": "inactive"}
{"smiles": "CN(C)NC(=O)CCC(=O)O", "Potency": "inactive"}
{"smiles": "CN(C)C(=O)Cl", "Potency": "inactive"}
{"smiles": "Clc1cnc(Oc2ccc(Oc3ncc(Cl)cc3Cl)cc2)c(Cl)c1", "Potency": "inactive"}
{"smiles": "COc1cc(-c2ccc(N)c(OC)c2)ccc1N", "Potency": "inactive"}
{"smiles": "N#CN=C(N)N", "Potency": "inactive"}
{"smiles": "O=S(=O)(O)OOS(=O)(=O)O", "Potency": "inactive"}
{"smiles": "ClC(Cl)c1ccccc1", "Potency": "inactive"}
{"smiles": "Cc1cc(Cl)ccc1OC(C)C(=O)O", "note": "(configuration not stated)", "Potency": "inactive"}
{"smiles": "COP(=S)(OC)Oc1ccc(SC)c(C)c1", "Potency": "inactive"}
{"smiles": "CCOc1ccc(N)cc1", "Potency": "inactive"}
{"smiles": "ClCCOCCCl", "Potency": "inactive"}
{"smiles": "CC(C)(C)C(=O)CCl", "Potency": "inactive"}
{"smiles": "O=C(O)C(Br)Br", "Potency": "inactive"}
{"smiles": "C=CC(=O)OCC(CC)CCCC", "note": "(configuration not stated)", "Potency": "inactive"}
{"smiles": "C/C=C/c1ccc2c(c1)OCO2", "Potency": "inactive"}
{"smiles": "CCNc1nc(Cl)nc(NC(C)C)n1", "Potency": "inactive"}
{"smiles": "Oc1c(Br)cc(Br)cc1Br", "Potency": "inactive"}
{"smiles": "CN1C(=O)CCS(=O)(=O)C1c1ccc(Cl)cc1", "note": "(configuration not stated)", "Potency": "inactive"}
{"smiles": "COS(=O)(=O)OC", "Potency": "inactive"}
{"smiles": "OC[C@@H](O)[C@H]1O[C@@H]2O[C@H](C(Cl)(Cl)Cl)O[C@@H]2[C@H]1O", "Potency": "inactive"}
